Results filed as inconclusive are left out. The source made the active and inactive calls. The calls were made as follows, unless noted: active = hit-call score of the fitted dose curve at least 0.9, where 1 is the maximum; inactive = score below 0.9.

This note sets out measurements from PubChem BioAssay (EPA / NIEHS).

Assay [1] deals with Estrogen-related receptor gamma (Homo sapiens) (UniProt P62508). As to the kind of experiment: ATG_ERRg_TRANS: Attagene TRANS-FACTORIAL HepG2 Assay for human Estrogen-Related Receptor gamma (ERRg) (AID 2282977; active = hit-call score of the fitted dose curve at least 0.9, where 1 is the maximum;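 also: hits increase reporter signal over DMSO so potencies reflect activators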). To be noted: HepG2 Attagene TRANS reporter, ERRg transactivation. A digest of the protocol:
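Induction of reporter transcripts through a chimeric NR-Gal4 protein is quantified in transfected human HepG2 liver cells after 24 h chemical exposure, using RT-PCR with capillary electrophoresis detection and DMSO as baseline.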

The target in assay [2] is Bile acid receptor (Homo sapiens) (UniProt Q96RI1). As to the kind of experiment: ATG_FXR_TRANS: Attagene TRANS-FACTORIAL HepG2 Assay for Farnesoid X Receptor (FXR) (AID 2282979; active = hit-call score of the fitted dose curve at least 0.9, where 1 is the maximum;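 also: hits raise reporter mRNA above DMSO so AC50 marks FXR activation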). To be noted: HepG2 Attagene TRANS FXR-GAL4 reporter transcription. A digest of the protocol: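 HepG2 cells were transiently transfected with GAL4-UAS reporters driven by chimeric NR-Gal4 proteins and dosed for 24 h. Reporter mRNA was quantified by RT-PCR, fluorescent labelling, HpaI digestion and capillary electrophoresis, with gain of signal scored versus DMSO.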
Chain of Bile acid receptor (Homo sapiens) (Q96RI1 whole entry, looked up, the tested form may be a part): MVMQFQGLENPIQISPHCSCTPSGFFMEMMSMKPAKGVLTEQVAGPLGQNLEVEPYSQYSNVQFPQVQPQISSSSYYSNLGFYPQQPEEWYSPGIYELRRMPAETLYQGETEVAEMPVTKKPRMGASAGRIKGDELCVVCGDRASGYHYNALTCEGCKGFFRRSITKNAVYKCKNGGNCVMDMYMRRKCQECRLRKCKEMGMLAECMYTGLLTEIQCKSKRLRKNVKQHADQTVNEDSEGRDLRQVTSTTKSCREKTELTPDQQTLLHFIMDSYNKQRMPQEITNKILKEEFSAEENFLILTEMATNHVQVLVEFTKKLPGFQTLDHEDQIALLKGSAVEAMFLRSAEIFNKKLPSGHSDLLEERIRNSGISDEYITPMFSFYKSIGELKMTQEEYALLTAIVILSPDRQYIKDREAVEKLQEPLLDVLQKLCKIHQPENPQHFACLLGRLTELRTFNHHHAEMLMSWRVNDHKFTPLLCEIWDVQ

Assay [3] has as its target Oxysterols receptor LXR-alpha (Homo sapiens) (UniProt Q13133). Kind of assay: ATG_LXRa_TRANS: Attagene TRANS-FACTORIAL HepG2 Assay for human Liver X Receptor alpha (LXRa) (AID 2282980; active = hit-call score of the fitted dose curve at least 0.9, where 1 is the maximum). Particulars: HepG2 Attagene TRANS reporter, LXRa transactivation. The method in brief:
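HepG2 cells transiently transfected with GAL4-UAS reporter units for chimeric NR-Gal4 proteins, exposed to chemicals for 24 h. Reporter mRNA quantified by RT-PCR and capillary electrophoresis; gain of signal fitted relative to DMSO.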

Assay [4] deals with Oxysterols receptor LXR-beta (Homo sapiens) (UniProt P55055). As to the kind of experiment: ATG_LXRb_TRANS: Attagene TRANS-FACTORIAL HepG2 Assay for human Liver X Receptor beta (LXRb) (AID 2282981; active = hit-call score of the fitted dose curve at least 0.9, where 1 is the maximum). Particulars: HepG2 Attagene TRANS GAL4-LXRb reporter, mRNA. A digest of the protocol:
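Multiplexed reporter assay, HepG2, 24 h dosing. Fluorescence of labelled RT-PCR products after capillary electrophoresis gives transcript level; positive fitting direction relative to DMSO.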

In assay [5] the target is Hepatocyte nuclear factor 4-alpha (Homo sapiens) (UniProt P41235). As to the kind of experiment: ATG_HNF4a_TRANS: Attagene TRANS-FACTORIAL HepG2 Assay for human Hepatocyte Nuclear Factor 4 alpha (HNF4a) (AID 2282982; active = hit-call score of the fitted dose curve at least 0.9, where 1 is the maximum). To be noted: HepG2 HNF4a transactivation reporter, mRNA readout. A digest of the protocol:
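Endpoint reflects transcriptional activation of a GAL4-UAS reporter by an HNF4a-GAL4 chimera in transfected HepG2 cells, 24 h post-dosing. Fluorescence from RT-PCR products separated by capillary electrophoresis; DMSO baseline.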

The nature of assay [6]: ATG_M_06_TRANS: Attagene TRANS-FACTORIAL HepG2 Assay for M06 Transcription Factor (Internal Marker) (AID 2282983; active = hit-call score of the fitted dose curve at least 0.9, where 1 is the maximum). To be noted: HepG2 Attagene TRANS M06 internal marker reporter. The method in brief:
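mRNA levels of a reporter transcript, quantified as FAM fluorescence on capillary electrophoresis, served as readout. HepG2 cells expressing exogenous GAL4-chimera reporter constructs were exposed for 24 h. Gain of signal over DMSO was evaluated.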

Assay [7] deals with Transcriptional activator Myb (Homo sapiens) (UniProt P10242). Kind of assay: ATG_Myb_CIS: Attagene CIS-FACTORIAL HepG2 Assay for human Myeloblastosis (Myb) Proto-Oncogene Transcription Factor (AID 2282986). Particulars: HepG2 Attagene CIS-FACTORIAL Myb reporter transcription; actives raise or lower the signal. The method in brief:
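Multiplexed cis-reporter system in HepG2: transient transfection, 24 h treatment, mRNA readout by RT-PCR and capillary electrophoresis. Both increases and decreases are scored versus DMSO negative control.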

Assay [8] addresses Nuclear respiratory factor 1 (Homo sapiens) (UniProt Q16656). As to the kind of experiment: ATG_NRF1_CIS: Attagene CIS-FACTORIAL HepG2 Assay for human Nuclear Respiratory Factor 1 (NRF1) Orphan Gene (AID 2282987). Particulars: HepG2 NRF1 cis-element reporter, Attagene multiplex; actives raise or lower the signal. The method in brief:
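Endogenous factor activity was captured via cis-element-driven reporter transcripts in HepG2 cells. Following 24 h chemical treatment, transcripts were quantified by RT-PCR and capillary electrophoresis.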

Assay [9] in a line: ATG_NFI_CIS: Attagene CIS-FACTORIAL HepG2 Assay for human Nuclear Factor I (NFI) (AID 2282989). Particulars: HepG2 cis-regulatory reporter, NFI response element transcription; actives raise or lower the signal. The method in brief:
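Read-out: reporter mRNA via RT-PCR plus capillary electrophoresis with fluorescence detection. Transiently transfected HepG2 (endogenous TF activity on cis promoters), 24 h compound exposure; gain or loss of signal fitted against DMSO.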

Assay [10] in a line: ATG_NF_kB_CIS: Attagene CIS-FACTORIAL HepG2 Assay for human Nuclear Factor Kappa B (NF-kB) (AID 2282991). To be noted: HepG2 Attagene cis-factorial NF-kB reporter mRNA; actives raise or lower the signal. A digest of the protocol: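 After 24 h compound incubation, transfected HepG2 cells yield total RNA; reporter cDNA is PCR-amplified, end-labelled with 6-FAM, HpaI-digested and analysed on a genetic analyser. Endogenous factor activity, DMSO-referenced bidirectional fit.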

A short description of assay [11]: ATG_Oct_MLP_CIS: Attagene CIS-FACTORIAL HepG2 Assay for human Octamer-Binding Transcription Factor (Oct) (AID 2282993). Particulars: HepG2 Attagene cis-factorial Oct reporter, mRNA; actives raise or lower the signal. A digest of the protocol:
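Read-out: reporter mRNA via RT-PCR plus capillary electrophoresis of 6-FAM-labelled fragments. Transiently transfected HepG2, 24 h exposure, endogenous TF activity on cis elements. Gain or loss of signal fitted relative to DMSO.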

Assay [12] addresses Cellular tumor antigen p53 (Homo sapiens) (UniProt P04637). As to the kind of experiment: ATG_p53_CIS: Attagene CIS-FACTORIAL HepG2 Assay for human p53 Transcription Factor (AID 2282994). To be noted: HepG2 p53 cis-element reporter, Attagene mRNA; actives raise or lower the signal. A digest of the protocol: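 In HepG2 cells, reporter transcription units under cis-regulatory promoters were transiently introduced. Following 24 h treatment, RNA was processed to labelled, digested cDNA fragments read by capillary electrophoresis; fitting was bidirectional versus DMSO.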

Assay [13] is described as follows: BSK_3C_TissueFactor: BioMAP Diversity Plus: 3C Assay for Tissue Factor Biomarker Activity (AID 2282997). To be noted: BioMAP 3C HUVEC, tissue factor biomarker readout; actives raise or lower the signal. A digest of the protocol: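 Tissue Factor measured by ELISA, 24 h after treatment of primary HUVEC in the BioMAP 3C setting.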
Assay [14] can be described thus: BSK_3C_uPAR: BioMAP Diversity Plus: 3C Assay for Urokinase-type plasminogen activator receptor (uPAR) Biomarker Activity (AID 2282998). Particulars: BioMAP 3C HUVEC, uPAR biomarker ELISA; actives raise or lower the signal. The method in brief:
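HUVEC primary cells; 24 h post-dose; uPAR by ELISA; gain or loss of signal fitted bidirectionally vs DMSO baseline.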
On the technique in general: In an ELISA, binding on a coated surface is turned into a signal by an enzyme label.

Assay [15] can be described thus: BSK_3C_VCAM1: BioMAP Diversity Plus: 3C Assay for Vascular cell adhesion molecule 1 (VCAM1) Biomarker Activity (AID 2282999). To be noted: BioMAP 3C HUVEC, VCAM1 ELISA, cytokine-stimulated; actives raise or lower the signal. A digest of the protocol: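 HUVEC primary cells, 24 h compound exposure; VCAM-1 by ELISA; gain/loss of signal fitted bidirectionally vs DMSO baseline.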

The nature of assay [16]: ATG_M_32_TRANS: Attagene TRANS-FACTORIAL HepG2 Assay for M32 Transcription Factor (Internal Marker) (AID 2282984; active = hit-call score of the fitted dose curve at least 0.9, where 1 is the maximum;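 also: transcript level of a background control reporter unit measured by RT-PCR and capillary electrophoresis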). Particulars: HepG2 Attagene TRANS M32 internal marker reporter. The method in brief: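 Internal-marker readout from a multiplexed transcription reporter panel. HepG2 cells were transfected with GAL4-UAS reporter units, treated 24 hours, and reporter transcript levels determined by fluorescence after RT-PCR and capillary separation.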

The target of assay [17] is Myc proto-oncogene protein (Homo sapiens) (UniProt P01106). Kind of assay: ATG_Myc_CIS: Attagene CIS-FACTORIAL HepG2 Assay for human Myelocytomatosis (Myc) Proto-Oncogene Transcription Factor (AID 2282990). Particulars: HepG2, Attagene cis-reporter transcription factor activity; actives raise or lower the signal. A digest of the protocol:
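Transiently transfected HepG2 cells bearing cis-promoter reporter units for endogenous transcription factors; 24 h exposure. Reporter mRNA measured by RT-PCR, 6-FAM primer extension, HpaI cut and capillary electrophoresis; bidirectional fit relative to DMSO.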

The nature of assay [18]: ATG_NRF2_ARE_CIS: Attagene CIS-FACTORIAL HepG2 Assay for human Nuclear Factor Erythroid 2 Related Factor 2 (NFR2) response to Antioxidant Response Elements (ARE) (AID 2282992). Particulars: HepG2 Attagene ARE/NRF2 reporter, transcription factor activity; actives raise or lower the signal. A digest of the protocol:
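Using transiently transfected HepG2 cells exposed for 24 h, reporter mRNA levels were determined by RT-PCR with fluorescent primer extension and capillary electrophoresis, analysed for gain or loss of signal against DMSO.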

For assay [19], the target named is Glucocorticoid receptor (Homo sapiens) (UniProt P04150). Kind of assay: ATG_GR_TRANS: Attagene TRANS-FACTORIAL HepG2 Assay for human Glucocorticoid Receptor (GR) (AID 2282978; active = hit-call score of the fitted dose curve at least 0.9, where 1 is the maximum;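 also: activators score as hits since higher reporter transcript over DMSO is fitted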). Particulars: HepG2 Attagene TRANS GR reporter, mRNA transcription. A digest of the protocol:
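HepG2 transient transfection, multiple reporter units, GAL4-UAS under NR-GAL4 chimera control. 24 h treatment. Reporter mRNA by RT-PCR/CE fluorescence, DMSO as negative control.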

Assay [20] concerns the target Nuclear receptor subfamily 4 group A member 2 (Homo sapiens) (UniProt P43354). As to the kind of experiment: ATG_NURR1_TRANS: Attagene TRANS-FACTORIAL HepG2 Assay for human Nuclear Receptor Related Protein 1 (NURR1) (AID 2282985; active = hit-call score of the fitted dose curve at least 0.9, where 1 is the maximum). To be noted: HepG2 Attagene TRANS reporter, mRNA readout. A digest of the protocol: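 Endpoint: reporter mRNA increase relative to DMSO. HepG2 cells transfected with reporter units, treated 24 h; RNA processed by RT-PCR, labelling, HpaI digestion and capillary electrophoresis.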

Chain of Cellular tumor antigen p53 (Homo sapiens) (P04637 whole entry, looked up, the tested form may be a part): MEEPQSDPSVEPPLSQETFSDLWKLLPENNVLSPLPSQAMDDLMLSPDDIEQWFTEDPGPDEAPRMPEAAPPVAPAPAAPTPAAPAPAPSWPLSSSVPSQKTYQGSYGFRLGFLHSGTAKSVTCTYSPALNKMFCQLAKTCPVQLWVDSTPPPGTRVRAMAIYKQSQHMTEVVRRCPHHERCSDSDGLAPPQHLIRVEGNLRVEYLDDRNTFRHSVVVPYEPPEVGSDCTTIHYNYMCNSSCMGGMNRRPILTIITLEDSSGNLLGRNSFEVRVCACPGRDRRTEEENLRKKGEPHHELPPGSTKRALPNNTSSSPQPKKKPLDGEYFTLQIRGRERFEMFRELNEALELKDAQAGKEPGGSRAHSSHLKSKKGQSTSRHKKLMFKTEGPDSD
Chain of Myc proto-oncogene protein (Homo sapiens) (P01106 whole entry, looked up): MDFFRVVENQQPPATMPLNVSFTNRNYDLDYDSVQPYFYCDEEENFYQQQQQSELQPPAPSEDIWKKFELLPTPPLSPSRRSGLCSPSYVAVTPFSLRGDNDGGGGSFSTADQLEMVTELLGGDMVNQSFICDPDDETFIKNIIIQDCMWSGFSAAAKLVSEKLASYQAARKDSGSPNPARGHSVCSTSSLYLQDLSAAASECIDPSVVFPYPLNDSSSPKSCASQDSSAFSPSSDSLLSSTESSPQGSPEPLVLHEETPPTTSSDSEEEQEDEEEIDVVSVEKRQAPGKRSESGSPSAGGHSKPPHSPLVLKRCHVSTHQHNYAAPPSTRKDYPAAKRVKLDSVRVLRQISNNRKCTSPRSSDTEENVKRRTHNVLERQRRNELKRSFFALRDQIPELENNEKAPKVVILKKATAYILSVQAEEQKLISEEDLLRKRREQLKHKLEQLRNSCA
Chain of Nuclear respiratory factor 1 (Homo sapiens) (Q16656 whole entry, looked up): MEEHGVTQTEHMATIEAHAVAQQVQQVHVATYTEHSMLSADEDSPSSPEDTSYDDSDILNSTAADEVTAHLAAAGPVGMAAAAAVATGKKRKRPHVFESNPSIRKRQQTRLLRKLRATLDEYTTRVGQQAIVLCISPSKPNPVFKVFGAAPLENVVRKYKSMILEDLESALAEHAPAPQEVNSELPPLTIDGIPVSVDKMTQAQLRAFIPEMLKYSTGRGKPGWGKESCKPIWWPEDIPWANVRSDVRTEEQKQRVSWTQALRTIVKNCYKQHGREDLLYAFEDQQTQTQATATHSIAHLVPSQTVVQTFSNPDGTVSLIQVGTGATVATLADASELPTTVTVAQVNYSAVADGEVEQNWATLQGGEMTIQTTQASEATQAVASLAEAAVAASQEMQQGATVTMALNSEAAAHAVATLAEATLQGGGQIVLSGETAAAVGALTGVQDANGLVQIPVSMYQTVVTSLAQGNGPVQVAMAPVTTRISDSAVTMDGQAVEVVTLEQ
Chain of Oxysterols receptor LXR-alpha (Homo sapiens) (Q13133 whole entry, looked up, the tested form may be a part): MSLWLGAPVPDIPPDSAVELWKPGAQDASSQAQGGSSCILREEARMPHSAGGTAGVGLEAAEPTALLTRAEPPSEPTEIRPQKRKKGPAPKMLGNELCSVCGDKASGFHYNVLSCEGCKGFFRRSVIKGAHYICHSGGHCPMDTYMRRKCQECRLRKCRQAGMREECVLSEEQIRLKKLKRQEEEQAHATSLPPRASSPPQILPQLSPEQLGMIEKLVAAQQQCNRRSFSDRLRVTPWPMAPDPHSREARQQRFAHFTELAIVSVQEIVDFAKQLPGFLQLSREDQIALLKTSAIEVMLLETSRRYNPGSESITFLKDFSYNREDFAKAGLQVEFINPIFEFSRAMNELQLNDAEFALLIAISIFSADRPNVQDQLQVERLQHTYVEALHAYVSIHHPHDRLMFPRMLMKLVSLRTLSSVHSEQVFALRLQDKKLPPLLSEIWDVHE
Chain of Oxysterols receptor LXR-beta (Homo sapiens) (P55055 whole entry, looked up, the tested form may be a part): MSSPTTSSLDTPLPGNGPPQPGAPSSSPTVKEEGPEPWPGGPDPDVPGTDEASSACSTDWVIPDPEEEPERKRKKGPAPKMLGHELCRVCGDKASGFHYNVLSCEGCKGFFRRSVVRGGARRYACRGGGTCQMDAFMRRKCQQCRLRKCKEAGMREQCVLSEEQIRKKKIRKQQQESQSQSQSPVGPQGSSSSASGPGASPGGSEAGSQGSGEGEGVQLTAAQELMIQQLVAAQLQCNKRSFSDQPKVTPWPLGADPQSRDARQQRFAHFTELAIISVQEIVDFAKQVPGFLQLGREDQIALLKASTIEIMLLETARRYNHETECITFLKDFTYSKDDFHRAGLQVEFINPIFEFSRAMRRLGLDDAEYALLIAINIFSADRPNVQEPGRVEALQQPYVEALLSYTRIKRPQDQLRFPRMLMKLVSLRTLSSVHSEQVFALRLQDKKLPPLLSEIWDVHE
Chain of Transcriptional activator Myb (Homo sapiens) (P10242 whole entry, looked up): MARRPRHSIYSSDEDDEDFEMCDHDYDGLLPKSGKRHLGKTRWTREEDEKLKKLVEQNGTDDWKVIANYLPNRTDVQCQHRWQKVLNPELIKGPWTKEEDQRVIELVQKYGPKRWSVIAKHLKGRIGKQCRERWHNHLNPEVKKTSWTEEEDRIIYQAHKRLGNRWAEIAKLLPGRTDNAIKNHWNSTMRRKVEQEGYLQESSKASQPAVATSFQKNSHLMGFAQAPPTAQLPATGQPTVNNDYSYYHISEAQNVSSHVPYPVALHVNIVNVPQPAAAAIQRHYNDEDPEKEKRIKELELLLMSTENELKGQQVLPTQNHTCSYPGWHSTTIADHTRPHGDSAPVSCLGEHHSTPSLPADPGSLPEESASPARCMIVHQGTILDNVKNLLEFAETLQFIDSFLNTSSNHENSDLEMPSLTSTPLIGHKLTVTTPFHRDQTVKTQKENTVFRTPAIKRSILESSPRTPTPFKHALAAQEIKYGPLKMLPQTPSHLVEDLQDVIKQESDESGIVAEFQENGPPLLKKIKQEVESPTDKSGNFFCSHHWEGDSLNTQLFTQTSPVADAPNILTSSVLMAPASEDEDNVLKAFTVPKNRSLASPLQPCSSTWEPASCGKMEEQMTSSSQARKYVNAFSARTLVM
Chain of Estrogen-related receptor gamma (Homo sapiens) (P62508 whole entry, looked up, the tested form may be a part): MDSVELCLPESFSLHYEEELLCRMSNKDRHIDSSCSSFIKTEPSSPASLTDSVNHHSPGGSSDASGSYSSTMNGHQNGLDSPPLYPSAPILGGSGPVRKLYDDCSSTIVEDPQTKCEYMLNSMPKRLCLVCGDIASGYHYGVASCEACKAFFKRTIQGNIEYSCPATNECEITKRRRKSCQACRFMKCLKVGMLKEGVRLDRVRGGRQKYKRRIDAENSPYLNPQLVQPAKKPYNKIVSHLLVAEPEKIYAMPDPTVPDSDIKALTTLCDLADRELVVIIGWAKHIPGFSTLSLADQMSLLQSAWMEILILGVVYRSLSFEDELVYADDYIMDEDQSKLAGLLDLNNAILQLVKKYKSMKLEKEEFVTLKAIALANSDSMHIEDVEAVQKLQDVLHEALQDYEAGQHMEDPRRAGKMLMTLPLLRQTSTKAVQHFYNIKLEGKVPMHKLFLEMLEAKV
Chain of Hepatocyte nuclear factor 4-alpha (Homo sapiens) (P41235 whole entry, looked up, the tested form may be a part): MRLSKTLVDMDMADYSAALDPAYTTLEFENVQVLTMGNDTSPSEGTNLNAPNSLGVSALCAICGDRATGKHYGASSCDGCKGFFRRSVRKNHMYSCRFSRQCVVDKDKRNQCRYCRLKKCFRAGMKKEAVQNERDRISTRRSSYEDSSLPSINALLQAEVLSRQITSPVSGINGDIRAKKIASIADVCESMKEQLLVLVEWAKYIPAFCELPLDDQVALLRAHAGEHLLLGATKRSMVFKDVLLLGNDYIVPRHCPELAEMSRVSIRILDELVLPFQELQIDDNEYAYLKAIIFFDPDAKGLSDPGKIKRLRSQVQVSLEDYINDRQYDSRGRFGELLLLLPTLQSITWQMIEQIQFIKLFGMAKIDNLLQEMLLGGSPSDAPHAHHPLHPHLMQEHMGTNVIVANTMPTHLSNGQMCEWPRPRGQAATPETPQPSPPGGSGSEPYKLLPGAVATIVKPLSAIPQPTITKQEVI
Chain of Nuclear receptor subfamily 4 group A member 2 (Homo sapiens) (P43354 whole entry, looked up): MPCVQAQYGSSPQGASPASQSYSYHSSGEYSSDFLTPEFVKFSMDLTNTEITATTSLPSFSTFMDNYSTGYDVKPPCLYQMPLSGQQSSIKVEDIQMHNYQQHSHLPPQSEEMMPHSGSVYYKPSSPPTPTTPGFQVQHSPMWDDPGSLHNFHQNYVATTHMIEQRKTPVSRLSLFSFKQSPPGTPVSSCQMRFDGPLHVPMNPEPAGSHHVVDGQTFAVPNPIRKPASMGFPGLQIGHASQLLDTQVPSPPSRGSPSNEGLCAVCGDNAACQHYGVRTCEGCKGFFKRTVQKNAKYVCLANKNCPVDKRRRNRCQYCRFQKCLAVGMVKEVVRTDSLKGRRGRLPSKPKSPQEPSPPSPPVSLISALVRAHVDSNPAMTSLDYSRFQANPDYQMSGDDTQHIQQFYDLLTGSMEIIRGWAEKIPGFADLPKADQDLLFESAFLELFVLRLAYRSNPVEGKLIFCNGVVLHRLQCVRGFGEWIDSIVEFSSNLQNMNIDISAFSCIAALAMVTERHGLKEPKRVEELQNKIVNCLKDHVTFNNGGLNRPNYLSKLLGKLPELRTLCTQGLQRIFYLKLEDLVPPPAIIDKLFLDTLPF

What is called AC50 is the concentration at which the activity in the assay is half-maximal. Turning to `COc1ccc(C(=CC(=O)N2CCOCC2)c2ccc(Cl)cc2)cc1OC`, the outcome in assay [1], in [2], in assay [3], in assay [4], in assay [5] and in assay [6] was inactive. Besides, the result in assay [7], in assay [8], in assay [9], in [10], in assay [12] and in assay [13] was inactive. In addition, the result in [15] was inactive. The AC50 in assay [11] is 13.8 µM (active); in assay [14], 12.7 µM (active).
Take `Cc1ccn2nc(S(=O)(=O)Nc3c(F)cccc3F)nc2n1`: the outcome in assay [1], in [2], in assay [4], in [6], in assay [16] and in assay [7] was inactive. Moreover, the outcome in assay [8], in assay [9], in [17], in [18], in assay [11] and in assay [13] was inactive. In addition, the result in assay [14] and in [15] was inactive.
For `Nc1nc(N)nc(NC2CC2)n1`, the result in [1], in assay [19], in [2], in [3], in [4] and in assay [6] was inactive. For the same molecule, the outcome in assay [16], in assay [20], in assay [7], in [8], in assay [17] and in assay [10] was inactive. The molecule was classed as inactive in [18], in [11], in [12], in assay [13], in assay [14] and in assay [15].
Take `CCC(=NOC/C=C/Cl)C1=C(O)CC(C2CCOCC2)CC1=O` (stereo not drawn): the molecule was called inactive in [1], in assay [19], in assay [3], in assay [4], in assay [5] and in assay [16]. Moreover, the outcome in assay [7], in assay [8], in assay [9], in assay [17], in [10] and in assay [11] was inactive. For the same molecule, the molecule was classed as inactive in assay [12], in [13], in [14] and in [15].
